Results: PMC7862700, “An all-to-all approach to the identification of sequence-specific readers for epigenetic DNA modifications on cytosine”

Key:
Experiment in all cases: DAPPL (digital affinity profiling via proximity ligation, sequencing); 10 mM Tris-HCl pH 7.5, 50 mM NaCl, 1 mM DTT, 4% glycerol, room temperature, 30 min; GST-TFs on glutathione beads, 16-mer random dsDNA library, 0.1% formaldehyde crosslink after washing; high values mean tight binding
Settings in all cases: protein: recombinant; tags: N-terminal GST; dsDNA, one strand shown
[1] = target: T1, ELK1 (Homo sapiens, UniProt P19419 1-428)
T1 sequence: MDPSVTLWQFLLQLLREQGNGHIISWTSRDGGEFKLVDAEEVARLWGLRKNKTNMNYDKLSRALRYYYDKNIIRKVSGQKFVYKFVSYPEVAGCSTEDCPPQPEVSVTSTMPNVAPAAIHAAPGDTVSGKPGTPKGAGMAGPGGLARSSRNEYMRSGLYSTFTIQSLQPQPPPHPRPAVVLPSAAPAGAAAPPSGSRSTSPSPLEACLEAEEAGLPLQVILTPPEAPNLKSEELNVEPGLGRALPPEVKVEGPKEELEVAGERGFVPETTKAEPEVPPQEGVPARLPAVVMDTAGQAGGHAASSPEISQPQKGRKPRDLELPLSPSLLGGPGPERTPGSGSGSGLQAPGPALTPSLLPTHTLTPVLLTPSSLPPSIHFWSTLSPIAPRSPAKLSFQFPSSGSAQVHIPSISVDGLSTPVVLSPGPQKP
Summary of the method: (§1)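 Yeast served to express human transcription factors as GST fusions, which were then captured on glutathione beads and labelled with DNA barcodes. Pooled with a tag-only sample, they were incubated with 200 nmole of a 16-mer random double-stranded DNA library for 30 min at room temperature in Tris/NaCl/DTT/glycerol buffer, washed, crosslinked with 0.1% formaldehyde, ligated by proximity, amplified by PCR and sequenced. Dividing each hexamer's read frequency for a factor by its frequency for the tag-only sample gives the binding signal.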

[2] = target: T2, GABPA (Homo sapiens, UniProt Q06546 1-454)
T2 sequence: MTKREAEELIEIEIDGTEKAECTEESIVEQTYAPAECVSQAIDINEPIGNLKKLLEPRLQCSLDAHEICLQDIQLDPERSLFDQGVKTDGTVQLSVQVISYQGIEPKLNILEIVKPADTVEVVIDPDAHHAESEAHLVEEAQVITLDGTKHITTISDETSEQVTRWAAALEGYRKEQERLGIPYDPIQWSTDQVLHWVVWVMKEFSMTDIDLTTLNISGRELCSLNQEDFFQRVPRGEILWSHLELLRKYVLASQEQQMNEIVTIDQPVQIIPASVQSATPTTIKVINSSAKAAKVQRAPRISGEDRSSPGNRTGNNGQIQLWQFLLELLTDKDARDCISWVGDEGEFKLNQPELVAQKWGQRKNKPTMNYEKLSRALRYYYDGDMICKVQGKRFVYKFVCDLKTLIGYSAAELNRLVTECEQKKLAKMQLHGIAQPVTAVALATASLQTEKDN
Summary of the method: as §1

[3] = target: T3, ERG (Homo sapiens, UniProt P11308 1-479)
T3 sequence: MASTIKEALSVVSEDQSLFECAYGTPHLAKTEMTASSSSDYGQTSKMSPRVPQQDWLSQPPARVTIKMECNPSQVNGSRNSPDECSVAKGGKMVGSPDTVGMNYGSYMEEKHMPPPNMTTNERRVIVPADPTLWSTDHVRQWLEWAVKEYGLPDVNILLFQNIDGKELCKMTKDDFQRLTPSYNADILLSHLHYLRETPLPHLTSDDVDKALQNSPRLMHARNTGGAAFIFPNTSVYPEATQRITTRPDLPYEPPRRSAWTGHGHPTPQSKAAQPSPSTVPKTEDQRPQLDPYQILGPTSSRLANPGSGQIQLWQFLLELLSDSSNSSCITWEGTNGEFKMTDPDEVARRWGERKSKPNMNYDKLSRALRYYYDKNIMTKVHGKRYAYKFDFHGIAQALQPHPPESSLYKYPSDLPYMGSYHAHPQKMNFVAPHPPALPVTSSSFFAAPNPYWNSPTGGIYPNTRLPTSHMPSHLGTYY
Summary of the method: as §1

[4] = target: ELF1 (Homo sapiens, UniProt P32519 1-619)
Summary of the method: as §1

[5] = target: T4, EHF (Homo sapiens, UniProt Q9NZC4 1-300)
T4 sequence: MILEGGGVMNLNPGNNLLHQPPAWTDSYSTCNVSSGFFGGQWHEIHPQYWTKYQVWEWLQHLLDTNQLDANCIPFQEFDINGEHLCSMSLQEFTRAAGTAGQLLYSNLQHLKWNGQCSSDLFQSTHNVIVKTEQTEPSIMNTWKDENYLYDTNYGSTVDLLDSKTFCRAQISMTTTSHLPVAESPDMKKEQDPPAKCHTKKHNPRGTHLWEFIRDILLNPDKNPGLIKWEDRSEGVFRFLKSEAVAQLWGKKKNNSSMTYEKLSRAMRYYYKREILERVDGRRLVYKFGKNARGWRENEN
Summary of the method: as §1

[6] = target: SPIB (Homo sapiens, UniProt Q01892 1-262)
Summary of the method: as §1

[7] = target: T5, FEV (Homo sapiens, UniProt Q99581 1-238)
T5 sequence: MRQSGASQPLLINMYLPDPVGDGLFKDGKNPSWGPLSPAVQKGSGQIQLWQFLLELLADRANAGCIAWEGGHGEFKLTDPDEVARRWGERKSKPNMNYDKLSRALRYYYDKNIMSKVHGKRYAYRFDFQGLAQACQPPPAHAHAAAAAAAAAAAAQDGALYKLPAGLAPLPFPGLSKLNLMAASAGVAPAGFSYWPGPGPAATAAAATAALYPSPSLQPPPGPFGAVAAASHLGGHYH
Summary of the method: as §1

[8] = target: ETV5 (Homo sapiens, UniProt P41161 1-510)
Summary of the method: as §1

[9] = target: ELF4 (Homo sapiens, UniProt Q99607 1-663)
Summary of the method: as §1

[10] = target: T6, ELK4 (Homo sapiens, UniProt P28324-2 1-405)
T6 sequence: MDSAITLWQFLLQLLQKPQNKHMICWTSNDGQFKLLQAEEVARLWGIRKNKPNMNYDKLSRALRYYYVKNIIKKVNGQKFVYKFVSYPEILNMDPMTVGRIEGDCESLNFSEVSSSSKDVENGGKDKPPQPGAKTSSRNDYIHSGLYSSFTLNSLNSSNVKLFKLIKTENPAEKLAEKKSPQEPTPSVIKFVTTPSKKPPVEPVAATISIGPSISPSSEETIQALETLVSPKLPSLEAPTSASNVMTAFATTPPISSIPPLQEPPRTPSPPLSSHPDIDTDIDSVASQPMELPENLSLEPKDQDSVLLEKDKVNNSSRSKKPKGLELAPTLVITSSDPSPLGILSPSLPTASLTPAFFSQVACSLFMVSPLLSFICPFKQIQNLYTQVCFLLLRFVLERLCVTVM
Summary of the method: as §1

Sequence of ETV5 (P41161 whole entry): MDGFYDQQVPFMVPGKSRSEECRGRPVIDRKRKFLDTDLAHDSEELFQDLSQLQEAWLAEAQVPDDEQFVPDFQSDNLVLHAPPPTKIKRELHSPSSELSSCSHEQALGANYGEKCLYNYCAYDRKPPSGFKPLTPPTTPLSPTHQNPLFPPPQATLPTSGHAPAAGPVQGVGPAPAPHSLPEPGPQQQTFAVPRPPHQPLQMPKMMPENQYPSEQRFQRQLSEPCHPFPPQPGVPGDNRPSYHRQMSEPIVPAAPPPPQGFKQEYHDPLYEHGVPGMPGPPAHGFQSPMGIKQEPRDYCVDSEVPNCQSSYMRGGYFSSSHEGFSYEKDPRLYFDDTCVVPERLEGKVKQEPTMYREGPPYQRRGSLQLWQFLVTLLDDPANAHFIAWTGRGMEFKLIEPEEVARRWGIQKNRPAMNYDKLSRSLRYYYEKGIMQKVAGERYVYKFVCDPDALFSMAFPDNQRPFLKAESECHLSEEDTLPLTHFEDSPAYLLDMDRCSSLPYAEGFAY
Sequence of ELF4 (Q99607 whole entry): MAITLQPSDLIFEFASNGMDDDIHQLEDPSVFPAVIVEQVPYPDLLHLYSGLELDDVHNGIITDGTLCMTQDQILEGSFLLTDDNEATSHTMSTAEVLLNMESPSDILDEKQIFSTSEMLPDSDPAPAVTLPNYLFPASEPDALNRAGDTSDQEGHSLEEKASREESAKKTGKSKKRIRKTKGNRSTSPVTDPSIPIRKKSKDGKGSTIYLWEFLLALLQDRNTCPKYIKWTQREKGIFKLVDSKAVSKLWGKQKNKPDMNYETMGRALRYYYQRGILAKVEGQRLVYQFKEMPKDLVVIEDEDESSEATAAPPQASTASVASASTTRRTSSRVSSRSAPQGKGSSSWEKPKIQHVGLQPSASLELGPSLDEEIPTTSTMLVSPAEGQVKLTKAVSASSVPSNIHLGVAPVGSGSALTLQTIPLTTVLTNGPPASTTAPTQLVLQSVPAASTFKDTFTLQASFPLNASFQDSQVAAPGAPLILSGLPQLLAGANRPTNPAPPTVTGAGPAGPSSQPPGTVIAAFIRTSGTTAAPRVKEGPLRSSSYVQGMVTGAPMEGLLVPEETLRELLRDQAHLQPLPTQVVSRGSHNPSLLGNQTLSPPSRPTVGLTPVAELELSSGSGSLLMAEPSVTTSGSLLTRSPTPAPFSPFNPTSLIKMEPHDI
Sequence of ELF1 (P32519 whole entry): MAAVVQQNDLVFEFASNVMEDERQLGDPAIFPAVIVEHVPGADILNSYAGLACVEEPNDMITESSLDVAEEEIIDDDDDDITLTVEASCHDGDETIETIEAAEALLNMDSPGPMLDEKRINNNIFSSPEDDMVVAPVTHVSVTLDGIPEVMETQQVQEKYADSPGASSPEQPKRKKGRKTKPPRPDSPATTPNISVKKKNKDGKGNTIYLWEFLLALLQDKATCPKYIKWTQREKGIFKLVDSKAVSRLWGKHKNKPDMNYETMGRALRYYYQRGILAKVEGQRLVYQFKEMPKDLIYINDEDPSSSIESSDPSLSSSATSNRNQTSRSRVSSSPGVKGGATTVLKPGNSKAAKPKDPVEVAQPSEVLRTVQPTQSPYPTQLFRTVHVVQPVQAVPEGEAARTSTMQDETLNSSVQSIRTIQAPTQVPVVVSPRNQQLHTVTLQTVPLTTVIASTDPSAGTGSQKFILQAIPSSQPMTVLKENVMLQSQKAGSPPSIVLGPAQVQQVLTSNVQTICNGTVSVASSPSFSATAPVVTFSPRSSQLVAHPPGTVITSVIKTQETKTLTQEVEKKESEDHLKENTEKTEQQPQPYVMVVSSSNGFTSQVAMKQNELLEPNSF
Sequence of SPIB (Q01892 whole entry): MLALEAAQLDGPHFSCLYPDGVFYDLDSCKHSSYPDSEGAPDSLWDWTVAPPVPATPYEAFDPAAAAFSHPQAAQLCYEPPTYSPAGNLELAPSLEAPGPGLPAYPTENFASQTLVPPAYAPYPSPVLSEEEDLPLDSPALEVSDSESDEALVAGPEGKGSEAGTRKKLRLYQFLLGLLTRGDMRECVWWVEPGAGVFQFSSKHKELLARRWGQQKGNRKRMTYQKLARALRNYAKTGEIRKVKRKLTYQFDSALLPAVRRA

## GCCTGC
[1]
  binding signal: 1.13 fold enrichment (6-mer frequency, TF over GST control)
[2]
  binding signal: 1.07 fold enrichment (6-mer frequency, TF over GST control)
[3]
  binding signal: 1.03 fold enrichment (6-mer frequency, TF over GST control)
[4]
  binding signal: 1.13 fold enrichment (6-mer frequency, TF over GST control)
[5]
  binding signal: 1.19 fold enrichment (6-mer frequency, TF over GST control)
[6]
  binding signal: 1.18 fold enrichment (6-mer frequency, TF over GST control)
[7]
  binding signal: 1.11 fold enrichment (6-mer frequency, TF over GST control)
[8]
  binding signal: 1.05 fold enrichment (6-mer frequency, TF over GST control)
[9]
  binding signal: 1.06 fold enrichment (6-mer frequency, TF over GST control)
[10]
  binding signal: 1.18 fold enrichment (6-mer frequency, TF over GST control)
